Assay results: ChEMBL document CHEMBL1157539, “Thousands of chemical starting points for antimalarial lead identification” (Nature, 2010)

Tested on: Plasmodium falciparum
Experiment: GSK_TCMDC: Inhibition of Plasmodium falciparum Dd2 in whole red blood cells, using parasite LDH activity as an index of growth. Test compounds present at 2uM
Assay type: functional

Compared with COc1cccc(C(=O)Nc2sc3c(c2C(N)=O)CCCC3)c1OC, COc1cccc2cc(C(=O)N[C@@H](CC(C)C)C(=O)Nc3cc(F)ccc3Br)oc12 is higher in Inhibition: 8% for the first, 45% for the second.

First: CCCN(Cc1nnc(-c2cccs2)o1)C(=O)CSc1nnnn1-c1ccc(C)c(C)c1
Second: COc1cc(-c2nnc(SCC(=O)Nc3cc(C)on3)n2C)cc(OC)c1O
The Inhibition of the first is higher: 80% for the first, 2% for the second.

First: CCOC(=O)c1ccc(-c2c(C(F)(F)F)noc2-c2cc(CC)c(OC)cc2O)o1
Second: COC(=O)c1cccc(CNCc2cccc(-c3cccc(-c4nc5cc(F)ccc5[nH]4)c3)c2)c1.O=C(O)C(F)(F)F
The Inhibition of the first is higher: 95% for the first, 52% for the second.

Compared with O=C(Nc1ccc2c(c1)CCCN2S(=O)(=O)c1cccs1)c1cc([N+](=O)[O-])ccc1Cl, CN1CCN(c2ccnc3ccc(NC(=O)Nc4c(Cl)cccc4Cl)cc23)CC1 is lower in Inhibition: 95% for the first, 12% for the second.

Going from COc1cccc2cc(C(=O)N[C@@H](CC(C)C)C(=O)N[C@H](/C=N/N3C(=O)CN(Cc4ccccc4)C3=O)CCc3ccccc3)oc12 to Cc1cc(NC(=O)c2cccs2)ccc1OC1CCN(Cc2ccccc2)C1.O=C(O)C(F)(F)F (stereo unspecified), the Inhibition rises from 52% to 87%.

Compared with CCOC(=O)CCCCCNC[C@H](O)c1ccccc1.Cl, O=C(NCC1CCC(CNCCCc2ccccc2)CC1)c1cc(Cl)cc(Cl)c1 (stereo unspecified) is higher in Inhibition: 0% for the first, 13% for the second.

First: COc1c(C2CCN(CCCCNC(=O)C=Cc3cc4cc(Cl)ccc4o3)CC2)ccc2c1CCCC2
Second: COc1ccc2cc(C(=O)Nc3ccc4c(c3)CCN(C3CCC3)CC4)ccc2c1.O=C(O)C(F)(F)F
The Inhibition of the first is higher: 19% for the first, 9% for the second.

Going from O=C(Nc1ccc(C(=O)N(Cc2ccc3c(c2)OCO3)C2CCCC2)cc1)c1cccs1 to O=C(Nc1ccc(C(F)(F)F)cc1)c1cccc(S(=O)(=O)NCC2CCCN(CC3CCCCC3)C2)c1.O=C(O)C(F)(F)F (stereo unspecified), the Inhibition falls from 95% to 4%.

Compared with Cc1cccc2nc(-c3cccc(-c4ccc(CN5CCN(CCO)CC5)cc4)c3)[nH]c12.O=C(O)C(F)(F)F, Cc1cc(-c2ccc(CNCc3ccc(F)cc3)cc2)ccc1S(=O)(=O)NCCN1CCCC1.O=C(O)C(F)(F)F is lower in Inhibition: 63% for the first, 41% for the second.

Compared with COc1cc(F)c2nccc([C@@H](O)CN3CCC(NCc4nc5cccc(F)c5[nH]4)CC3)c2c1.O=C(O)C(=O)O, COc1ccc2nccc([C@@H](O)CN3CCC(NCc4ccc5nnsc5c4)CC3)c2c1.O=C(O)C(=O)O is lower in Inhibition: 5% for the first, 0% for the second.

Going from CN1CCN(c2ccc(Nc3nccc(-c4c(-c5cccc(NC(=O)c6c(F)cccc6F)c5)nn5ccccc45)n3)cc2)CC1 to O=C(O)C(F)(F)F.c1cc(CNCc2ccc3c(c2)OCO3)cc(-c2cccc(CNc3ccc4ncccc4c3)c2)c1, the Inhibition falls from 98% to 27%.

First: COc1cc(OC)cc(C(=O)N2CCOC(CCN3CCC(c4ccccc4)CC3)(c3ccc(Cl)c(Cl)c3)C2)c1 (stereo unspecified)
Second: O=C(/C=C/c1ccc(Cl)c(Cl)c1)NC1CCN(Cc2cccc(O)c2)CC1.O=C(O)C(F)(F)F
The Inhibition of the first is higher: 61% for the first, 0% for the second.

First: O=C(CCN1C(=O)c2ccccc2C1=O)N1CCN(CC=Cc2ccccc2)CC1
Second: Cc1ccc(S(=O)(=O)N2CCN(C(=O)c3cc(-c4ccccc4)n[nH]3)CC2)cc1
The Inhibition of the first is lower: 3% for the first, 88% for the second.

Going from O=c1cc(NCCC(CNCc2ccc(Br)o2)NCc2cc(Br)cc(Br)c2)[nH]c2ccccc12 (stereo unspecified) to COc1ccc(C=NN=c2cc(C)[nH]c3c(C)cccc23)c2ccccc12, the Inhibition rises from 90% to 98%.

First: NS(=O)(=O)c1cccc(N/C=C2\C(=O)Nc3ccc(S(=O)(=O)Cc4c(Cl)cccc4Cl)cc32)c1
Second: CN(C)CCOc1ccc(NC(=O)NC(C)(C)c2nc(-c3ccc(Cl)c(O)c3)c(-c3ccncc3)[nH]2)cc1.Cl
The Inhibition of the first is higher: 99% for the first, 98% for the second.

First: CC(=O)c1c[nH]c(C(=O)Nc2ccc(-c3cn4ccccc4n3)cc2)c1
Second: Cc1cc(N(C)C)nc(Nc2ccc(NC(=O)Nc3ccccc3)cc2)n1
The Inhibition of the first is lower: 95% for the first, 100% for the second.

Going from CCCCc1cc(NCC)nc(Nc2ccc(OC)cc2)n1 to Clc1ccc(-c2cc(-c3csc(Nc4ccncc4)n3)on2)cc1, the Inhibition rises from 32% to 99%.

First: O=C(NCC1CC1)C1CCN(C(c2ccccc2)c2cc(F)cc(F)c2)CC1 (stereo unspecified)
Second: CC(C)N1CCC(N(Cc2ccc(-c3ccc(C(F)(F)F)cc3)cc2)C(=O)Cn2c(SCc3cccc(F)c3F)cc(=O)c3c2CCC3)CC1.O=C(O)C(O)C(O)C(=O)O
The Inhibition of the first is higher: 95% for the first, 42% for the second.
